This passage reports inhibition results from PubChem BioAssay AID652010 (The Scripps Research Institute Molecular Screening Center, 2013).

Each structure is given as a SMILES string. In all, about 370,000 compounds went through this assay and about 4,100 (1.1%) were called active. This is one part of a sample in which actives are shown more often than they occur. Values without a mark were called inactive.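 How the source made its calls: active means inhibition above the mean over all tested compounds plus 3 SD (cut at about 3.6% in these data); inactive means the rest.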

The nature of this assay: DAX1 (NR0B1) inhibitors on StAR promoter, primary screen, cell-based, luminescence, SF-1 (NR5A1), full-length DAX-1 (AID 652010).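 Further: 0% = DAX-1 cells with DMSO and 100% = cells lacking DAX-1 with DMSO.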 To be noted: HEK293T StAR-luciferase reporter, SF-1/DAX-1 repression relief; at 6.8 µM; active compounds read high. (Reporter assays use an easily measured gene product as a stand-in for the process of interest.)
What is called inhibition is the drop in the measured response relative to a control, in per cent. In the case of `CC(C)CC(=O)NC(=S)NNC(=O)c1cccc([N+](=O)[O-])c1`, the inhibition was -0.72%.

Turning to `CCOC(=O)[C@]12CCCCC/C=C\1N(Cc1ccc(OC)cc1)C(=O)[C@H]2CC(=O)NCc1ccc(C)o1`, the inhibition was 0.47%.

With `COc1ccc(CN2C(=O)N3Cc4cc(OC)ccc4C3CS2(=O)=O)cc1` (stereo unspecified), the inhibition was -0.73%. On to `O=C1NC(Nc2nc3ccccc3s2)(C(F)(F)F)C(=O)N1C1CCCCC1` (stereo unspecified), for which the inhibition is -1.98%. For `COc1ccc(S(=O)(=O)N(C)CC(=O)Nc2ccc3c(c2)OCCO3)cc1OC` the value was 0.16%; for `O=C(c1c[nH]c2ccccc12)N1CCC(Oc2cccnc2)CC1`, -0.43%; for `Cc1nn(C(=O)c2ccoc2C)c(N)c1-c1ccccc1`, 3.82% (active). Next, `O=C(Nc1nc2ccc(Cl)cc2s1)c1cc(-c2ccc(Cl)cc2)nc2ccccc12`: 0.51%; `CC(c1ccc(N)cc1)c1cn(C)c2ccccc12` (stereo unspecified): -0.01%; `CN1C[C@]2(C=C3CCCCC3n3c(=O)n(-c4ccccc4)c(=O)n32)N=C1NC(=O)c1ccccc1` (stereo partly specified): -0.17%. For `Cc1c(N=Nc2ccc(N(C)C)cc2)c(=O)n(-c2ccccc2)n1C` the value was 4.03% (active); for `COCCCNC(=O)CN1C(=O)CSc2ccc(S(=O)(=O)N3CCOCC3)cc21`, 0.4%; for `COc1cccc(NS(=O)(=O)c2ccc(-c3coc(C)n3)cc2)c1`, -0.43%.

In the case of `Cc1ccc(S(=O)Cc2ccc(C(=O)N3CCN(C4CCCCC4)CC3)o2)cc1` (stereo unspecified), the inhibition was 5.98% (active). For `COc1ccc(C(=O)OCC(=O)Nc2cc(C)on2)cc1F` the value was -1.4%; for `Cc1ccc(N/C=C/C(=O)c2ccccc2)cc1C`, 5.15% (active). For `CC[C@@H](CCC(=O)N(c1ccccc1)c1ccccc1)C1CC1` the value was -1.2%; for `COC(=O)[C@@]12CCCCC=C1N(CCc1ccc(Cl)cc1)C(=O)[C@H]2CC(=O)NCc1ccc(OC)c(OC)c1`, -1.83%; for `Cn1nc(C(C)(C)C)c(NC(=O)c2sccc2Cl)c1C(C)(C)C`, -0.4%. Next, `Cc1ccc(C(=O)N(Cc2ccccn2)CC2CCCO2)cc1` (stereo unspecified): 0.03%; `O=C(NC(=S)Nc1ccc(Br)cc1F)C1CCCCC1`: 3.34%; `COc1ccc(OCc2cc(C(=O)NCC3(C)COC3)no2)c(Cl)c1`: -0.13%.

For the compound `Cc1ccc(-c2nc(C3CCCN(S(=O)(=O)c4ccc(Br)s4)C3)no2)cc1` (stereo unspecified), the inhibition is 0.62%. Next, `CCOc1cc(C(=O)Nc2ccc(S(=O)(=O)Nc3cnc4ccccc4n3)cc2)cc(OCC)c1OCC`: -0.22%.

For the compound `COc1cccc(C(=O)Nc2ccc3nc4n(c(=O)c3c2)CCCCC4)c1`, the inhibition is -0.05%.

On to `CC(C)c1cc(C(=O)N/N=C/c2ccoc2)c(O)c(C(C)C)c1`, for which the inhibition is -0.83%. Regarding `O=C(CSc1cccc[n+]1[O-])NCCCc1ccccc1`, the inhibition was -0.54%. Consider `CCNc1nc(-c2cc3ccccc3o2)cs1`, for which the inhibition was 4.18% (active).

Regarding `Nn1c(SCC(=O)Nc2ccc(S(N)(=O)=O)cc2)nnc1-c1n[nH]c2c1CCC2`, the inhibition was 0.11%. On to `Cc1cc(C(=O)NCCc2ccc(Cl)cc2)c(C)o1`, for which the inhibition was 5.45% (active). Next, `Cc1ccc(NC(=O)CC2C(=O)N(Cc3ccccc3)C(=S)N2NC(=O)c2cccc(F)c2)c(C)c1` (stereo unspecified): -0.22%; `CCc1c(-c2ccccc2OC)ncn1CCc1ccccc1OC`: -2.14%. Next, `OC(c1ccccc1)c1nc(-c2cnc3ccccc3c2)cs1` (stereo unspecified): 9.07% (active); `COc1ccc(-n2c(SCC(=O)Nc3ccccc3-c3ccccc3)nnc2-c2cccnc2)cc1`: -1.84%; `O=C(NCc1ccccc1Cl)C1CCCN1S(=O)(=O)c1ccc(F)cc1` (stereo unspecified): -0.27%. On to `COc1ccc2c(C(C)c3ccc(N)cc3)cn(C)c2c1` (stereo unspecified), for which the inhibition was 0.02%.

`C=CCN1C(=O)[C@H](CC(=O)N2CCN(C(=O)OCC)CC2)[C@@]2(C(=O)OCC)CCCC=C12`: the inhibition is -0.21%.

Turning to `COc1ccc(CCNC(=O)COC(=O)Cc2ccccc2F)cc1`, the inhibition is 5.57% (active). Consider `Cc1ccc(NNC(=O)C2CCC2)cc1C`, for which the inhibition is 0.22%. Take `COc1ccccc1CN(C)C(=O)c1cc2ccccc2o1`: the inhibition was -0.34%. Turning to `Cc1ccc(C(=O)N2CCN(C3CCCCC3)CC2)s1`, the inhibition was 0.45%. Turning to `Cc1c(NC(=O)Nc2cccc([N+](=O)[O-])c2)c(=O)n(-c2ccccc2)n1C`, the inhibition was -3.53%. For `S=C(NN=Cc1ccccn1)Nc1ccccn1` the value was 3.77% (active); for `O=C(CCl)NC1CCCCN(Cc2cccc(C(F)(F)F)c2)C1=O` (stereo unspecified), -3.93%. Consider `O=C(Nc1ccc(N2CCN(C(=O)c3ccccc3)CC2)c(Cl)c1)c1cccnc1`, for which the inhibition is -1.45%. On to `O=C(NCCN1C(=O)S/C(=C\c2cccnc2)C1=O)c1ccc(S(=O)(=O)N2CCCC2)cc1`, for which the inhibition is -0.2%. As to `COc1ccc(Nc2ccc3ccccc3c2)cc1`, the inhibition is 3.94% (active). With `CCCCC[C@H](C)N1C[C@@H](COCc2ccccc2)Oc2cc(N3CC[C@@H](N(C)C)C3)ccc2S1(=O)=O`, the inhibition is 0.28%.

In the case of `Clc1ccc(Cc2nnc(-c3cccs3)o2)cc1`, the inhibition was -0.54%. On to `CCN(CC)C(=O)CC[C@H]1CC[C@]2(CCCN(Cc3ccc(Cl)cc3)C2)O1`, for which the inhibition was -0.32%.

For the compound `COc1ccc(C(=O)NCCSc2ccccc2C)cc1`, the inhibition is 2.33%. Consider `COc1ccc(Nc2cc(=O)n(-c3ccccc3)c3c2c(=O)n(C)c(=O)n3C)cc1`, for which the inhibition was 0.33%. Next, `COc1cc2c(cc1OC)/C(=C/C(=O)c1ccc(NC(C)=O)cc1)NCC2`: -0.03%; `Cc1ccc(OCc2nnc(SC/C=C/c3ccccc3)n2Cc2ccco2)cc1`: -0.46%. For `Cc1ccnc(NC(=O)C(C)N2C(=O)c3ccccc3C2=O)c1` (stereo unspecified) the value was -0.27%; for `O=C(NCCc1ccc(F)cc1)c1n[nH]c2ccccc12`, 1.23%; for `COC(=O)[C@]12C[C@H](CC(=O)NCc3ccccc3)C(=O)N(CCc3ccc(OC)c(OC)c3)C1=C[C@H](C(C)(C)C)O[C@@H]2C`, -0.61%. For `O=C(NC1CCCCN(Cc2cccc(C(F)(F)F)c2)C1=O)c1ccccc1I` (stereo unspecified) the value was -0.84%; for `Cc1ccccc1NC(=O)COC(=O)c1ccc(Sc2ncn[nH]2)c([N+](=O)[O-])c1`, 2.48%; for `Cc1ccc(C2=CCN(C)C(=O)N2c2ccc(Cl)cc2)cc1`, -0.53%. `O=c1c(-c2ccccc2)coc2cc(O)ccc12`: the inhibition is 3.75% (active).

For `CC(CCN1CCC(C(O)(c2ccccc2)c2ccccc2)CC1)Oc1ccc([N+](=O)[O-])cc1Cl` (stereo unspecified), the inhibition is -0.6%. For `COCCCNC(=O)C[C@H]1C[C@@]2(C(=O)OC)C(=C[C@H](C(C)(C)C)O[C@@H]2C)N(Cc2ccc(Cl)cc2Cl)C1=O` the value was -0.02%. Next, `N#Cc1ccccc1OC[C@@H](O)CN1CCC(C(O)(c2ccccc2)c2ccccc2)CC1`: -0.84%; `Cc1cc(NC(=O)CSC2=NS(=O)(=O)c3cc(Cl)ccc3N2)no1`: -0.79%. Turning to `Cc1ccccc1NC(=O)Cn1nnc(-c2ccccc2F)n1`, the inhibition was -0.11%. As for `C=C(C)C#CC(Cc1ccccc1)N(CC1CC1)/C(N)=N/C(=O)OCc1ccccc1` (stereo unspecified), the inhibition is -1.59%. For `CC(=O)O[C@@]1(C(C)=O)CCC2[C@H]3C=C(C)C4=CC(=O)CC[C@@]4(C)C3CC[C@]21C` (stereo partly specified) the value was -0.75%. Next, `O=C(CSc1nnc(-c2ccccn2)n1-c1ccccc1)Nc1ccc2cn[nH]c2c1`: -1.05%. Consider `Cc1nc2cc(NCc3cccs3)ccc2n1C`, for which the inhibition is 2.41%. Next, `Cc1cccc(NC(=S)N2CCC(C(=O)c3ccc(F)cc3)CC2)c1`: 0.4%. For `COc1ccc(CCOC2OC(CO)C(OC(=O)/C=C/c3ccc(O)c(OC)c3)C(O[C@H]3O[C@@H](C)[C@H](O)[C@@H](O)[C@H]3O)C2O)cc1O` (stereo partly specified) the value was 4.55% (active). On to `O=C(O)c1ccc(N/N=C/c2cn(-c3ccccc3)nc2-c2cccs2)cc1`, for which the inhibition was 6.23% (active).

On to `COc1ccc(-n2c(SCC(=O)NC3CCCC3)nnc2-c2ccncc2)cc1`, for which the inhibition was -0.56%. For the compound `CCn1c(SCC(=O)NCC2CCCO2)nc2ccccc21` (stereo unspecified), the inhibition was 0.35%. Next, `COc1ccc(NC(=O)CN2C(=O)CSc3ccc(S(=O)(=O)N4CCC(C)CC4)cc32)cc1`: -0.14%; `O=C(COC(=O)c1ccc2ncsc2c1)Nc1ccc(Cl)cc1`: -0.21%.

As for `CCSc1nnc(NC(=O)c2ccc(C)cc2)s1`, the inhibition is 5.52% (active). Take `COc1cccc(/C=C/C(=O)Nc2ccc3c(c2)OCCO3)c1`: the inhibition is 5.36% (active). `CN1[C@H](Cc2ccccc2)COc2cccc(N3CCSCC3)c2S1(=O)=O`: the inhibition was -1%. Next, `COc1ccc(C(=O)C2CCCN(C(=O)c3cc(C)on3)C2)cc1F` (stereo unspecified): -0.49%; `CC[C@]12c3[nH]c4cc(CCC(=O)N(C)C)ccc4c3CCN1C(=O)[C@@H](CC(=O)NCc1ccco1)C[C@@H]2C(=O)N1CCN(C(=O)c2ccco2)CC1`: 0.22%; `CCCC[C@H](C(=O)N(CC)c1ccccc1)[C@@H](O)c1ccc2ccccc2c1`: -1.35%. For `COc1cc(C(C)=O)ccc1OC(=O)CN1C(=O)c2ccccc2C1=O` the value was -0.4%; for `COc1ccccc1-c1cc(C(=O)N2CCCCC2)no1`, 9.11% (active); for `COc1cc(SC)ccc1C(=O)Nc1nc(C)cs1`, -3.74%. For `COc1ccc(Cn2cc(COC(=O)N(C)Cc3ccccc3)nn2)cc1` the value was -0.67%. Take `COC(=O)[C@H](C(C)C)N(CCCc1cn(Cc2ccccc2)nn1)S(=O)(=O)c1ccc(F)cc1Br`: the inhibition is -1.67%.

In the case of `COc1ccc(S(=O)(=O)NCC(=O)NC2CC2)cc1OC`, the inhibition is -0.86%.

On to `CCCOc1ccc(C(=O)NCCc2ccccc2)cc1`, for which the inhibition was 5.47% (active). For the compound `Cc1c(C(=O)Nc2ccccn2)oc2ccc(Br)cc12`, the inhibition was 8.27% (active).
